Data on 14 compounds can be found in PubChem BioAssay.

Molecules are shown by their SMILES. Values joined by “and” are separate entries in the source; they are usually repeats but may differ in a detail not shown here. Equal entries are not always repeated. Active and inactive are the calls of the source.

In one experiment the target is Albumin (Bos taurus) (UniProt P02769). Description: bovine serum albumin binders on microarray, profiling panel, artefact control for SMM control protein annotation, biochemical, small-molecule microarray, Alexa647 label, 635/667 nm fluorescence (AID 1118).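 Note: score merges 667 nm emission intensity and signal-to-noise per printed compound spot.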 The following applies: BSA-A647 binding, fluorescence 635 nm, higher = more signal.
Sequence of Albumin (Bos taurus) (P02769 whole entry, looked up): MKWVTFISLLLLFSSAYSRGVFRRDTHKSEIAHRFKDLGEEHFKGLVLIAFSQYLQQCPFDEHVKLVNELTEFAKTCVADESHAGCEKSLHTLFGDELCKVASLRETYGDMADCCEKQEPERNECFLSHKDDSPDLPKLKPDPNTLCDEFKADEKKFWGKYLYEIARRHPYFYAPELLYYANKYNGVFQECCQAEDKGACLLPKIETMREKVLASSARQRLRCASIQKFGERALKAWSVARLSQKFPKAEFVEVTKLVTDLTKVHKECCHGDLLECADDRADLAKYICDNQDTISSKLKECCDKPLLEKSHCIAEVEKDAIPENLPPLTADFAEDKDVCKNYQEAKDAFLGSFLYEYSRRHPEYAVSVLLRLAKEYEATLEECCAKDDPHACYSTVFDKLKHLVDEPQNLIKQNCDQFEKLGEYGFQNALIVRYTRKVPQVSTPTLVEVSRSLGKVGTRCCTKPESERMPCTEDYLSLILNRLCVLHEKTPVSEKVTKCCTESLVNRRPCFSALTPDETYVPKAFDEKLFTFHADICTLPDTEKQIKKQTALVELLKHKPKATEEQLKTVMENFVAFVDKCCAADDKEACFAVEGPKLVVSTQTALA
Experiment [1] in a line: small-molecule microarray binders of probe aXIP, primary screen, biochemical, NeuroSMM set, 635/667 nm fluorescence (AID 1119).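 Note: probe is the protein aXip251-270 applied at 1 µg/mL to compound-printed slides; binding of probe to printed compounds measured as 667 nm fluorescence plus signal to noise.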 Conditions: higher = more signal, called active from +8 up or from −8 down.
A short description of experiment [2]: small-molecule binders of probe aNOTCH3, primary screen, biochemical, small-molecule microarray, 635/667 nm fluorescence (AID 1120).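 Note: probe is a biotin-tagged antibody raised against NOTCH3 rather than NOTCH3 protein; score merges spot fluorescence near 667 nm with spot signal to noise.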 The following applies: higher = more signal.
Experiment [3] is described as follows: small-molecule binders of probe aNOTCH2, primary screen, biochemical, small-molecule microarray, 635/667 nm fluorescence (AID 1121).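 Note: score merges feature fluorescence read at 667 nm with its signal to noise.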 Conditions: higher = more signal.
The target in experiment [4] is Carbonic anhydrase 2 (Homo sapiens) (UniProt P00918). Description: CAII small-molecule binders, profiling panel, biochemical, small-molecule microarray, Alexa647-labelled CAII (AID 1122). The following applies: CAII-A647 binding fluorescence, higher = more signal.
The nature of experiment [5]: COS7 lysate on small-molecule microarray, probe aHis, 635 nm (AID 1123).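 Note: z-score combines 667nm fluorescence intensity with signal-to-noise per printed compound spot.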 Conditions: COS7 cell lysate, fluorescence, higher = more signal.
The nature of experiment [6]: compound binding in COS7 lysate, probe aLAP1, primary screen, cell lysate, small-molecule microarray (AID 1124).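 Note: lysate comes from COS7 cells expressing LAP1 and is applied at 0.3 µg/mL; score merges spot fluorescence near 667 nm with signal-to-noise over triplicate slides.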 The following applies: probe aLAP1, fluorescence, higher = more signal.
The subject of a further experiment is Sam68 (KHDRBS1). Description: Sam68 small-molecule binders, primary screen, biochemical, small-molecule microarray, 635 nm fluorescence (AID 1125).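 Note: score merges 667 nm channel intensity with signal to noise over triplicate slides.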 Conditions: small-molecule microarray binding, higher = more signal.
The subject of experiment [7] is Chordin-like protein 2 (CHRDL2). Description: CHRDL2 small-molecule binders, primary screen, biochemical, small-molecule microarray, 635 nm fluorescence (AID 1126).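 Note: printed compound slides probed with Chrdl2 protein at 4 µg/mL for 1 h at 4 C; score merges 667 nm emission intensity with signal to noise over three replicate slides.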 The following applies: small-molecule microarray binding, fluorescence 635 nm; higher = more signal.
Experiment [8] addresses Concanavalin-A (Canavalia ensiformis) (UniProt P02866). Description: ConA small-molecule binders, primary screen, artefact control for SMM control protein annotation, biochemical, small-molecule microarray, Alexa647 label, 635 nm (AID 1127).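 Note: z combines 667 nm emission intensity with signal-to-noise across three replicate slides.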 Conditions: ConA-A647 binding fluorescence, higher = more signal.

Sequence of Concanavalin-A (Canavalia ensiformis) (P02866 whole entry, looked up): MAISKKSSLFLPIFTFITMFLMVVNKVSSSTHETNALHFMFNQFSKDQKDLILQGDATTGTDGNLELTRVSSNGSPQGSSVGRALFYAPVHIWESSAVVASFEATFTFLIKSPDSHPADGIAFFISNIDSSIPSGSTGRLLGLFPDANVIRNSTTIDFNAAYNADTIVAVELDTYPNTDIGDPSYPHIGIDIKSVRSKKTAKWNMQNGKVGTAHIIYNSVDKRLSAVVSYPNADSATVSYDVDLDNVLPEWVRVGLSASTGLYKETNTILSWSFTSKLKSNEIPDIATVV

For `CC(CO)N1C(=O)[C@@H]2C3C(=O)OCCC=C[C@H]3OC23C=CCN(Cn2nnc4ccccc42)C(=O)[C@@H]13` (stereo not given in full), the composite z-score with Albumin (Bos taurus) was -0.169 and 0.923; in [2], -0.374 and -0.15; in experiment [3], -0.14 and -0.0191; in experiment [4], 0.939 and 0.856; in experiment [5], 0.342 and -0.478; in experiment [6] it was 0.102 and 0.397. The composite z-score in the experiment with Sam68 (KHDRBS1) is -0.821 and -0.291; in [7], -2.19 and 0.0479; in [8], -0.221 and -0.0699. In experiment [1], the composite Z-score was 0.318 (inactive) and 0.418 (inactive).
In the case of `C=CCN(C(=O)C1N(CCOCCO)C(=O)C2C(C(=O)O)C3C=CC21O3)c1ccc(OC)cc1` (stereo not given), the composite z-score with Albumin (Bos taurus) was -0.0638 and -1.17; in experiment [2], -0.421 and -0.459; in experiment [3], -0.211 and -0.143; in experiment [4], 0.797 and 0.959; in experiment [5], -0.39 and 0.89; in [6] it was 1.39 and 0.112. Further, the composite z-score is -1.5 and -2.25 in the experiment on Sam68 (KHDRBS1); -2.17 and -3.32 in [7]; -2.82 and -1.96 in [8]. The composite Z-score in experiment [1] was -0.598 (inactive) and -0.613 (inactive).
On to `C[N+](C)(C)CCCCNC(=O)[C@H]1C[C@H]2C(=O)N[C@@H](CCCC[N+](C)(C)C)C(=O)N2[C@H]1c1ccc(O)cc1`, for which the composite z-score with Albumin (Bos taurus) is -0.839 and -1.32; in [2], -0.0947 and 0.0311; in [3] it was -0.14 and -0.108; in experiment [4], 0.257 and 0.0659; in experiment [5], 0.385 and 0.233; in experiment [6], -0.126 and -0.102. The composite z-score in the experiment on Sam68 (KHDRBS1) is 1.32 and 0.681; in experiment [7], 1.5 and 1.48; in experiment [8], 1.16 and -0.33. Also, the composite Z-score in experiment [1] is 0.472 (inactive) and 2.29 (inactive).
As to `COC(=O)[C@@]1(Cc2ccc(OC)cc2)[C@H]2c3cc(C(=O)N(C)C)n(Cc4ccc(O)c(OC)c4)c3C[C@H]2CN1C(=O)c1ccccc1`, the composite z-score is 1.03 and 0.843 in the experiment with Albumin (Bos taurus); 0.359 and 0.68 in experiment [2]; 0.357 and 0.124 in experiment [3]; 0.893 and 0.406 in [4]; 1.81 and 2.81 in [5]; 1.17 and 0.341 in [6]. Further, the composite z-score was 0.725 and 1.22 in the experiment on Sam68 (KHDRBS1); -1.12 and -0.44 in [7]; 0.311 and 0.836 in [8]. For the same compound, the composite Z-score in experiment [1] is -0.0164 (inactive) and -0.483 (inactive).
With `C=CCN(CCCCC)C(=O)C(c1cccs1)N(C(=O)/C=C\C(=O)O)c1ccc(CCO)cc1` (stereo not given), the composite z-score in the experiment with Albumin (Bos taurus) is 0.516 and -0.0786; in experiment [2], -0.499 and -0.508; in [3] it was -0.183 and -0.0859; in experiment [4], 0.821 and 0.562; in [5] it was 0.455 and -0.0142; in [6], 0.411 and 0.0933. Besides, the composite z-score was -0.815 and -0.524 with Sam68 (KHDRBS1); -0.96 and -1.97 in experiment [7]; -0.222 and -0.806 in [8]. The composite Z-score in experiment [1] is 0.598 (inactive) and -0.378 (inactive).
As for `C=CCN(C(=O)C1N(c2c(Cl)cccc2CO)C(=O)C2C(C(=O)O)C3C=CC21O3)c1ccc(OC)cc1` (stereo not given), the composite z-score in the experiment with Albumin (Bos taurus) is 0.14 and -0.586; in [2], -0.786 and -0.515; in [3], -0.46 and -0.162; in experiment [4], 0.376 and -0.184; in [5], 0.016 and -0.849; in [6] it was 0.137 and -0.803. Also, the composite z-score in the experiment with Sam68 (KHDRBS1) was -0.608 and -1.33; in [7], -0.702 and -2.38; in experiment [8] it was -0.494 and -1.23. For the same compound, the composite Z-score in [1] is -0.172 (inactive) and -0.621 (inactive).
In the case of `COC(=O)C1=C(C)N(Cc2ccccc2)[C@]23O[C@](C(=O)OC)(C(=O)N2[C@@H]1c1ccccc1)[C@@H](C(=O)OC)[C@H]3C(=O)OC`, the composite z-score is 0.0583 and -0.396 with Albumin (Bos taurus); -0.0947 and -0.0892 in [2]; -0.165 and -0.106 in experiment [3]; 0.266 and -0.244 in experiment [4]; 0.189 and -0.172 in experiment [5]; -0.429 and -0.258 in experiment [6]. Also, the composite z-score was -0.192 and 0.227 in the experiment with Sam68 (KHDRBS1); -0.34 and 0.406 in [7]; -1.07 and 0.249 in [8]. The composite Z-score in experiment [1] is -0.179 (inactive) and -0.813 (inactive).
With `COC(=O)C1=C(C)N(Cc2ccccc2)[C@]23O[C@](C(=O)OC)(C(=O)N2[C@@H]1c1ccccc1)[C@H]1C(=O)N(C)C(=O)[C@H]13`, the composite z-score was 0.899 and 0.489 in the experiment with Albumin (Bos taurus); -0.212 and 0.0751 in experiment [2]; -0.116 and -0.148 in [3]; 0.354 and 0.309 in [4]; 0.909 and 0.901 in experiment [5]; 0.262 and -0.0393 in [6]. The composite z-score is 1.19 and 0.0927 with Sam68 (KHDRBS1); 0.0101 and 0.385 in experiment [7]; 1.08 and -0.174 in experiment [8]. Moreover, in experiment [1], the composite Z-score is -0.0443 (inactive) and 0.0886 (inactive).
Regarding `CC(C)[Si]1(C(C)C)OCc2cc(CCCc3cc4c(c(CCc5ccccc5)n3)[Si](C(C)C)(C(C)C)OC4)nc(CCc3ccccc3)c21`, the composite z-score is -1.72 and -0.26 with Albumin (Bos taurus); -0.124 and -0.0578 in experiment [2]; -0.125 and -0.108 in [3]; -0.139 and 0.0411 in experiment [4]; 0.002 and 0.081 in [5]; 0.485 and 0.0666 in experiment [6]. In addition, the composite z-score was 0.23 and 0.716 with Sam68 (KHDRBS1); -0.126 and 0.424 in [7]; -1.42 and 0.124 in experiment [8]. The composite Z-score in experiment [1] is -0.436 (inactive) and -0.38 (inactive).
For the compound `C=C[C@@H](C)[C@@H](O)c1ccc(OCCO)cc1`, the composite z-score is -0.342 and 0.259 in the experiment with Albumin (Bos taurus); -0.701 and -0.608 in experiment [2]; -0.153 and -0.199 in experiment [3]; 0.8 and 0.731 in experiment [4]; -0.217 and -0.451 in [5]; -0.262 and -0.524 in experiment [6]. Also, the composite z-score with Sam68 (KHDRBS1) is -0.97 and -0.832; in experiment [7], -3.22 and -2.09; in [8], -1.86 and -0.87. In addition, in experiment [1], the composite Z-score was 0.142 (inactive) and -0.0636 (inactive).
For `CCC[C@@H]1C[C@@]1(CCC)[C@@H](NC(=O)c1ccc(-c2ccccc2)cc1)c1cccc(Cl)c1`, the composite z-score with Albumin (Bos taurus) is -0.0449 and 0.93; in experiment [2], 1.31 and -0.0569; in experiment [3], 0.723 and 0.0809; in experiment [4] it was 0.305 and 0.812; in experiment [5], 2.51 and 1.41; in experiment [6], 0.421 and -0.244. For the same compound, the composite z-score in the experiment with Sam68 (KHDRBS1) was -0.546 and 0.593; in [7] it was 0.844 and -0.561; in [8], -1.47 and 0.217. In addition, the composite Z-score in experiment [1] is -0.281 (inactive) and -0.599 (inactive).
In the case of `C=CCN(CCCC)C(=O)C1N(C(C)(C)CO)C(=O)C2C(C(=O)O)C3C=CC21O3` (stereo not given), the composite z-score with Albumin (Bos taurus) is -0.0353 and -0.347; in experiment [2] it was -0.589 and -0.497; in experiment [3], -0.161 and 0.544; in experiment [4], 0.909 and 0.619; in experiment [5], 0.12 and -0.103; in [6], -0.2 and -0.226. For the same compound, the composite z-score in the experiment with Sam68 (KHDRBS1) was -1.62 and -1.72; in experiment [7], -3.25 and -1.75; in experiment [8] it was -1.25 and -2.32. Also, in experiment [1], the composite Z-score was -0.726 (inactive) and -1.17 (inactive).
`CO[C@H]1COC(=O)CC=C[C@H](C)[C@H](OC)COC(=O)[C@@H](C)COC(=O)CC=C[C@@H]1C`: the composite z-score is -0.774 and -0.721 with Albumin (Bos taurus); -0.0984 and -0.0932 in [2]; -0.153 and -0.14 in experiment [3]; -0.173 and -0.455 in [4]; -0.315 and -0.798 in experiment [5]; -0.497 and -0.561 in experiment [6]. The composite z-score in the experiment on Sam68 (KHDRBS1) is 0.467 and 0.0015; in experiment [7] it was 1.16 and 0.85; in experiment [8], -0.413 and -1.52. In experiment [1], the composite Z-score is 0.606 (inactive) and -0.054 (inactive).
As to `C=CCN(C(=O)C1N(CCCCCCO)C(=O)C2C(C(=O)O)C3C=CC21O3)c1ccc(OC)cc1` (stereo not given), the composite z-score was -0.547 and -1.14 with Albumin (Bos taurus); -0.577 and -0.287 in [2]; -0.0345 and -0.0148 in experiment [3]; 0.981 and 0.391 in [4]; 3.24 and 2.93 in experiment [5]; 1.44 and 0.066 in experiment [6]. Besides, the composite z-score is -0.931 and -2.13 in the experiment on Sam68 (KHDRBS1); -2.65 and -2.43 in experiment [7]; -0.941 and -2.04 in experiment [8]. Besides, the composite Z-score in [1] is -0.344 (inactive) and -0.542 (inactive).
